High-throughput results (PubChem BioAssay)
Lmaj promast – reduces viability of Leishmania major promastigotes. 9% of 200,000 active. resazurin fluorescence viability. inhibition, % at 10 µM; in the data active = inhibition above about 50%;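 also: promastigotes grown with compound for 44 hours at 28 °C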
m-calpain inh – calpain II (pig) inhibition; 0.37% of 220,000 active; purified calpain II, fluorogenic peptide substrate, 30 min; inhibition, % at 16 µM;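 active = inhibition above about 50%, limit read from the data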
WT yeast gro inh – growth inhibition of WT yeast, mitochondrial fusion screen. mitochondrial fusion phenotypic screen, WT strain. inhibition, % at 10 µM. 2.1% of 190,000 active; in the data active = inhibition above about 58%; tested in S. cerevisiae
Cl transport mod – KCC2 (human) Cl- transport modulation; Q9H2X9; KCC2 cells, thallium flux FluoZin-2 fluorescence; B-score of Tl+ flux slope (higher = more flux/activation; lower = inhibition) at 10 µM; 2.2% of 190,000 active;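 active = thallium flux slope and its plate-corrected score both differing from the plate sample mean at a set confidence after two filtering rounds, in either direction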;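 also: slope of fluorescence scaled to starting intensity during 10 to 20 s after thallium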
ROMK primary – modulates human ROMK potassium channel activity. 2% of 130,000 active. B-score at 10 µM. AID 1918. Tet-inducible ROMK, thallium flux fluorescence; actives lie on both sides;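 active = signal ratio slope over the read window, or its plate-corrected B-score, at least 3 SD from the plate mean, either direction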;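 also: B-score of the F/F0 ratio slope over 7 to 12 s after thallium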
Target sequence (P48048 whole entry, looked up): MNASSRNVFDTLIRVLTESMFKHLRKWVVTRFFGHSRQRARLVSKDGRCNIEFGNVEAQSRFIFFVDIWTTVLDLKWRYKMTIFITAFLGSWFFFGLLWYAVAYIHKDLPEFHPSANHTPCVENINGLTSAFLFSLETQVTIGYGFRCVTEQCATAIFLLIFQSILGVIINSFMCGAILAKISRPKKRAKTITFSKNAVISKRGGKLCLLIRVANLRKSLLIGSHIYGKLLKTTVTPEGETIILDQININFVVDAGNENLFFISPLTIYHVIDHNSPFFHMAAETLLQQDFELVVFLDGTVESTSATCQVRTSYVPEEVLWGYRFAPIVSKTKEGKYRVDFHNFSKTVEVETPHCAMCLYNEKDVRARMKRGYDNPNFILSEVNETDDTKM
* marks the source's active call; other numbers are inactive results; · = no result shown. Compounds with a hit are over-represented: about 12% of the library has one in this group of screens.

SMILES | Lmaj promast | m-calpain inh | WT yeast gro inh | Cl transport mod | ROMK primary
COc1ccc(C(=O)Oc2cccnc2)cc1 | -7 | 30 | 5 | -1 | -0.14
CCCC(=O)Nc1sc2c(c1C(=O)OCC)CC(C)(C)OC2 | 25 | -14 | -3 | · | 0.0076
CC(C)CCc1noc(CN2CCC(C(=O)N3CCOCC3)CC2)n1 | · | -307 | · | -0.11 | ·
CC(=O)Nc1cccc(NC(=O)CSc2nnnn2-c2ccc3c(c2)OCO3)c1 | · | -11 | · | · | ·
c1ccc(COc2ccccc2CNC23CC4CC(CC(C4)C2)C3)cc1 | 71* | -14 | 34 | 0.98 | -2.5
CCCCNC(=O)Cn1nc([N+](=O)[O-])c([N+](=O)[O-])c1C | 79* | -2 | -11 | -0.31 | 0.55
CCOC(=O)c1ccc2c(c1)nc(SCc1cn3ccsc3n1)n2CC | 99* | 26 | 28 | · | ·
O=C(c1ccc(Cl)cc1)N1CCCCC(Cl)C1=O (stereo not drawn) | -4 | 31 | 10 | 2.6 | -0.28
CCCCc1n[nH]c(=S)n1Cc1ccc(C)cc1 | 2 | 34 | 11 | 0.77 | -1
CN1C(=O)S/C(=C\c2ccccc2OCc2ccc(C(=O)O)cc2)C1=O | 10 | -31 | -1 | -2.4 | -0.072
Cc1nc([N+](=O)[O-])c(C(=O)O)n1C | -2 | -20 | -17 | 0.14 | 0.18
COc1cccc(-c2nc(NC(C)(C)C)c3ccccc3n2)c1O | 8 | 12 | -27 | 0.39 | 1.1
Cc1sc2c(=O)n3c(nc2c1C(=O)NCCCN1CCOCC1)CCCCC3 | 24 | -11 | 6 | -0.02 | ·
Brc1cc2c(cc1/C=N/Nc1nc(N3CCCC3)nc(N3CCOCC3)n1)OCO2 | 7 | -168 | 16 | -4 | ·
O=C(NCc1nnc(SCc2ccc(C(F)(F)F)cc2)n1-c1ccccc1)C12CC3CC(CC(C3)C1)C2 | 3 | 6 | 72* | -0.14 | -1.5
CCOc1ccc(-n2c(-c3ccc(Br)cc3)c[n+]3c2CCCCC3)cc1 | 101* | 12 | 23 | -0.44 | 0.85
COc1cc(C2NC(=O)NC(C)=C2C(=O)OCC2CCCO2)cc(OC)c1OC (stereo not drawn) | -2 | 2 | -8 | 0.75 | 0.35
O=C(Cc1ccc(Cl)cc1)Nc1cccc(S(=O)(=O)Nc2ccccc2F)c1 | 69* | -28 | -7 | 0.98 | -0.94
FC(F)(F)c1cccc(NC(=S)Nc2ccc(Cl)cc2Cl)c1 | 10 | -7 | 3 | 4.5* | ·
Cc1c(C(C)(C(=O)O)c2c(C)n(C)c3ccccc23)c2ccccc2n1C | · | -8 | · | 0.066 | ·
Cc1ccc2[nH]c(=O)c(C3C(C#N)=C(N)Oc4c3ccc3cccnc43)cc2c1 (stereo not drawn) | 96* | -36 | 6 | · | -0.67
C=CCNC(=S)Nc1nc2c(cc1C(=O)OCC)CCCC2 | 40 | 0 | 16 | 63* | 0.57
COc1cccc(C(=O)NC(=O)Nc2cc(C)on2)c1 | 8 | 14 | -5 | 0.84 | 0.21
Cn1c(=O)c2c(ncn2Cc2nnc(N)s2)n(C)c1=O | -9 | 1 | -7 | -0.58 | 0.76
Cc1ccc(C(=O)OC(C(=O)Nc2ccc(Cl)cc2C(F)(F)F)c2ccccc2)cc1 (stereo not drawn) | 69* | 16 | 5 | 0.8 | -0.17
SMILES | Lmaj promast | m-calpain inh | WT yeast gro inh | Cl transport mod | ROMK primary
CC12CNCC(C)(CN(C(c3ccccc3)c3ccccc3)C1)C2 | 100* | -18 | -10 | -0.0067 | -3.4
COc1ccc(CNC(=S)Nc2ccc(F)c(Cl)c2)cc1 | 5 | 34 | 15 | -1.1 | -0.16
COc1cc(NC(=O)C23CC4CC(C2)CC(n2cnc([N+](=O)[O-])n2)(C4)C3)cc(OC)c1 | 76* | -3 | 1 | 0.27 | -0.19
COc1ccc(NS(=O)(=O)c2cc(NC(=O)C3CC3)ccc2N2CCCCC2)cc1 | 56* | -52 | 41 | -0.013 | -1
CCOc1ccc(-n2c(C)cc(/C=N/NC(=O)C(N)=O)c2C)cc1 | 4 | 8 | -5 | 0.28 | 0.55
CCOC(=O)Cc1csc(NC(=O)c2ccc(Br)s2)n1 | 3 | 2 | -2 | 0.28 | ·
CC(CCc1ccccc1)NC(=O)Cc1ccc([N+](=O)[O-])cc1 (stereo not drawn) | 65* | -1 | 7 | -1.5 | ·
Cc1ccc(NC(=O)Nc2ccccc2)cc1[N+](=O)[O-] | -8 | 1 | -6 | -0.086 | -0.62
Cc1c(CCC(C)C)c(=O)n2c([nH]c3ccccc32)c1C#N | 99* | -58 | 84 | 1.1 | 0.22
CCCn1[nH]cc(SC)c(=O)c1=O | -9 | 12 | 15 | 1.2 | ·
Cc1noc(NC(=O)c2ccccc2C(F)(F)F)c1C#N | -3 | 2 | -8 | -0.0086 | 0.011
COc1cc(/C=N/Nc2nc(Nc3ccc(C)cc3)nc(-n3nc(C)cc3C)n2)cc(OC)c1OC | 100* | -229 | 10 | -0.99 | ·
COc1cc(NC(=O)c2ccc(Br)o2)c(C(=O)O)cc1OC | -5 | -7 | 0 | · | -0.069
CCOC(=O)Cc1csc(NC(=O)CCCCCN2C(=O)c3cccc4cccc(c34)C2=O)n1 | -3 | · | · | 0.15 | ·
COc1cccc(-c2nc(=S)c3c(o2)CCCC3)c1 | -3 | 1 | 68* | 2.6 | 0.27
Cc1ccc(NC(=S)NCc2ccccn2)cc1 | 50* | -33 | 6 | -0.51 | ·
CCOc1cc(C(=O)NCCCn2ccnc2)cc(OCC)c1OCC | 54* | 4 | -11 | -0.17 | 0.14
O=S(=O)(NC1c2cccc3cccc(c23)C1Sc1ncccn1)c1ccc(Cl)cc1 (stereo not drawn) | 83* | -14 | 28 | -0.62 | -0.24
Cc1ccc(N/C=C/C(=O)C(C)(C)C)c(O)c1 | 4 | 29 | 0 | -0.18 | 0.0062
O=C(C[n+]1cnn(CC(=O)c2ccc(Cl)cc2Cl)c1)c1ccc([N+](=O)[O-])cc1 | 83* | 5 | -27 | 0.0076 | ·
CCCCCN1C(=O)Cn2c(nc3ccccc3c2=O)C1C (stereo not drawn) | -2 | -1 | -1 | 0.14 | 0.55
O=[N+]([O-])c1nn(-c2ccc3c(c2)OCCO3)n(O)c1=NCc1ccc(F)cc1Cl | 85* | -25 | 1 | 0.0042 | -0.63
O=S(=O)(NCC(c1cccnc1)N1CCN(c2ccc(F)cc2)CC1)c1cc(F)ccc1F (stereo not drawn) | 95* | -10 | 5 | -0.00011 | -2.9
Oc1cccc(/C=N/Nc2cc(N3CCCC3)nc(N3CCCC3)n2)c1 | 97* | -44 | 37 | 0.43 | 0.78
COC(=O)c1c(O)cc(C(C)(C)C)n(-c2ccc(F)cc2)c1=O | 63* | -3 | -14 | 1.4 | 0.18
SMILES | Lmaj promast | m-calpain inh | WT yeast gro inh | Cl transport mod | ROMK primary
CC(=O)Nc1c(O)nc(SCC(=O)Nc2c(C)cccc2C)[nH]c1=O | -2 | -20 | 5 | 0.026 | -0.34
O=C(C1CCN(S(=O)(=O)N2CCC3(CC2)OCCO3)CC1)N1CCCCC1 | -3 | 0 | 4 | 0.81 | 0.46
CC1=CC(=O)C(C(C)C)=C/C1=N\OC(=O)c1cccc2nc(C)oc12 | 96* | 18 | 5 | -0.0035 | ·
Cn1ccnc1C1CCCCN1Cc1nc(Cc2cccc(C(F)(F)F)c2)no1 (stereo not drawn) | 66* | 10 | 16 | · | ·
N#C/C(=C/c1ccc(N2CCOCC2)o1)c1ccc(Br)cc1 | 5 | -10 | -4 | -1.2 | ·
Cc1ccccc1NC(=S)NCCC(c1ccccc1)c1ccccc1 | 30 | 78* | 79* | 0.25 | ·
Cc1nc(C(=O)NCC(=O)c2ccccc2)c(C(F)(F)F)o1 | · | 19 | · | 0.26 | ·
CC(C)c1nc2ccc(NC(=O)C34CC5CC(CC(C5)C3)C4)cc2[nH]1 | 48 | -21 | 1 | · | -0.22
O=C(c1ccc(F)cc1)C(C(=O)N1CCCCC1)n1ccccc1=O (stereo not drawn) | -6 | -31 | -6 | -0.32 | 0.28
CC1=CC(=NOC(=O)c2cccc([N+](=O)[O-])c2)C=C(C)C1=O | 100* | -7 | -8 | 0.011 | ·
CCCN(CCC)CCCNC(=O)c1cn(CC)c2ccc(S(=O)(=O)N3CCc4ccccc4C3)cc2c1=O | 99* | 6 | -7 | 0.025 | -1.2
C=CCOc1ccc(CNc2ccc(NC(=O)CCC)cc2)cc1OCC | 39 | -5 | 2 | 0.48 | ·
